From publication PMC5540273 (PLoS ONE, 2017)

Each molecule was assayed on STK39. Conditions: concentration: 1 μM, replicates: in singlicate; n = 1.
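Further: KINOMEscan kinase panel screen.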

Row | SMILES | %Inh
1 | COC(=O)c1c(-c2ccccc2)c2cc(OC)ccc2c(=O)n1Cc1ccccc1 | 0%
2 | O=C(O)COc1ncnc2cc(-c3ccc4[nH]ncc4c3)sc12 | 0%
3 | Nc1nc(-c2nccs2)c(-c2ccnc3ccccc23)s1 [GW693542] | 10%
4 | Cn1cncc1-c1ccc2ncnc(Nc3ccc(OCc4ccccc4)cc3)c2c1 [GW320571] | 7%
5 | O=C(Nc1ccc2c(c1)OCO2)NC1CCN(c2ccnc(Nc3ccc(F)cc3)n2)C1 (stereo not drawn) [GSK1379724] | 10%
6 | Cc1ccccc1-n1cnc2c(N)ncnc21 [SKF-97510] | 0%
7 | Cn1ccc2ncnc(Oc3ccc(NC(=O)Nc4ccccc4)cc3)c21 | 0%
8 | O=C1NC(=O)C(N2CCc3ccccc32)=C1c1ccccc1Cl [SB-373598] | 7%
9 | O=C(Nc1ccccc1)Nc1cccc(Oc2ccc3nccn3n2)c1 | 0%
10 | Nc1ncnc2[nH]c(-c3ccccc3)nc12 [AH5015] | 0%
11 | CS(=O)(=O)c1ccc(-c2c(-c3ncn[nH]3)sc(N3CCOCC3)c2C#N)cc1 | 0%
12 | Cc1c(O)cccc1Nc1ccnc2ccc(C(F)(F)F)cc12.Cl [GW466413] | 3%
13 | CS(=O)(=O)c1ccc(-c2nc3n(c2-c2ccncc2)CCC3)cc1 [SKF-105942] | 0%
14 | Cc1cc(NCC(c2ccccc2)c2ccccc2)nc(NCc2ccc(C(F)(F)F)cc2)n1 [GW497681] | 0%
15 | Cl.NC(=O)c1cccc(Nc2nccc(Nc3ccc(Oc4cccc(Cl)c4)c(Cl)c3)n2)c1 [GW659008] | 12%
